Assay results reported in PubChem BioAssay (NCI).
This is part of a sample that, as a whole, favours compounds with a hit. Of some 83,000 tested, about 20% had one in any assay.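 Results are percent growth after 48 hours of single-concentration exposure. 100 means growth as in untreated cells, lower positive values show inhibition; negative values down to -100 show cell death.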 The source made the active and inactive calls. The calls were made as follows: active = growth percent below 10; inactive = the rest.

What was measured:
Assay in all cases: NCI-60 one-dose screen, 48 h (100 = growth as untreated, 0 = no growth, -100 = all killed)
Settings in all cases: 10 µM unless noted
NCI/ADR-RES ovarian = system: NCI/ADR-RES ovarian
T-47D breast = system: T-47D breast
BT-549 breast = system: BT-549 breast
MDA-MB-435 melanoma = system: MDA-MB-435 melanoma
SW-620 colon = system: SW-620 colon
MCF7 breast = system: MCF7 breast
HCT-116 colon = system: HCT-116 colon
HCC-2998 colon = system: HCC-2998 colon
KM12 colon = system: KM12 colon

SMILES	growth (NCI/ADR-RES ovarian)	growth (T-47D breast)	growth (BT-549 breast)	growth (MDA-MB-435 melanoma)	growth (SW-620 colon)	growth (MCF7 breast)	growth (HCT-116 colon)	growth (HCC-2998 colon)	growth (KM12 colon)
Cn1cc(C2=C(c3cn(C4CCN(Cc5ccccn5)CC4)c4ccccc34)C(=O)NC2=O)c2ccccc21	84.4% (inactive)	54.5% (inactive)	78.3% (inactive)	47.6% (inactive)	47.8% (inactive)	76.1% (inactive)	38.2% (inactive)	31.4% (inactive)	57.2% (inactive)
CC(=O)Oc1ccccc1C(=O)NCCC[Se]C#N	14.4% (inactive)	83.3% (inactive)	-97% (active)	3.02% (active)	72.9% (inactive)	14.5% (inactive)	0.0792% (active)	97.9% (inactive)	29.6% (inactive)
O[C@H](CN1CC1)[C@@H](O)CN1CC1	56.3% (inactive)	48% (inactive)	81.9% (inactive)	78.3% (inactive)	64.4% (inactive)	41.7% (inactive)	66.3% (inactive)	97% (inactive)	91.5% (inactive)
CC[C@H](C)[C@H](NC(=O)[C@H]1CCCCN1C)C(=O)N(C)[C@H](C[C@@H](O)c1nc(C(=O)N[C@@H](Cc2ccccc2)C[C@H](C)C(=O)O)cs1)C(C)C	109% (inactive)	81.5% (inactive)	88.5% (inactive)	18.9% (inactive)	58.6% (inactive)	29.9% (inactive)	77.7% (inactive)	99.9% (inactive)	72.7% (inactive)
CCN(CCO)C(Cc1ccccc1)c1ccccc1 (centres undefined)	94.7% (inactive)	111% (inactive)	100% (inactive)	94.4% (inactive)	96.4% (inactive)	94% (inactive)	99.3% (inactive)	96.8% (inactive)	99.4% (inactive)
CC(=O)OC[C@]1(C)C=C2C(=O)[C@](C)(O)C3(CC3)C(C)=C2[C@H]1OC(=O)N(C)CCN(C)C(=O)OC(C)(C)C	-2.04% (active)	8.4% (active)	-32.8% (active)	-47% (active)	10.4% (inactive)	2.67% (active)	3.86% (active)	6.65% (active)	13% (inactive)
C/C(=C\c1cc(C(F)(F)F)nn1CCNC(=O)OC(C)(C)C)[C@@H]1C[C@@H]2O[C@]2(C)CCC[C@H](C)[C@H](O)[C@@H](C)C(=O)C(C)(C)[C@@H](O)CC(=O)O1	28% (inactive)	57.8% (inactive)	73.2% (inactive)	-27.6% (active)	34.7% (inactive)	31.2% (inactive)	23.3% (inactive)	57.3% (inactive)	20.3% (inactive)
CC[C@H](C)[C@H](NC(=O)c1nccn1C)C(=O)N(C)[C@H](C[C@@H](OC(C)=O)c1nc(C(=O)N[C@@H](Cc2ccccc2)C[C@H](C)C(=O)OC)cs1)C(C)C	16.5% (inactive)	47.9% (inactive)	0.0991% (active)	-48% (active)	26.1% (inactive)	17.5% (inactive)	3.27% (active)	31.5% (inactive)	11.1% (inactive)
CC1(C)N=C(N)N=C(N)N1c1ccc(CCCCc2ccc(Cl)c(S(=O)(=O)F)c2)c(Cl)c1	55.6% (inactive)	42.3% (inactive)	24.7% (inactive)	24.6% (inactive)	24.4% (inactive)	19.1% (inactive)	19.6% (inactive)	23.7% (inactive)	15.2% (inactive)
C=CCn1cc(C=C2C(=O)N(C)C(=O)N(C)C2=O)c2ccccc21	101% (inactive)	88.7% (inactive)	98% (inactive)	101% (inactive)	97.9% (inactive)	88.3% (inactive)	100% (inactive)	98.1% (inactive)	102% (inactive)
COc1cc(/C=C/[N+](=O)[O-])c([N+](=O)[O-])cc1OC	13.5% (inactive)	16.5% (inactive)	87.3% (inactive)	14% (inactive)	-57.3% (active)	8.83% (active)	-62.4% (active)	86.3% (inactive)	18.5% (inactive)
